Consider 12 compounds from PubChem BioAssay (Tox21).

Inconclusive results are not listed. Values without a mark were called inactive. Activity calls are given as the source filed them. Calls come from the whole dose curve; as a rule, active = well fitted curve in the direction sought with a large enough effect in the repeat runs; inconclusive = weak or mixed curves; inactive = no such curve, though single readings can be large; an effect the other way counts as inactive or inconclusive.

Assay [1] deals with Cytochrome P450 2C19 (Homo sapiens) (UniProt P33261). Briefly: Cytochrome P450 Family 2 Subfamily C Member 19 (CYP2C19) small molecule antagonists: luciferase reporter qHTS assay (AID 1671197). For activity change, negative = inhibition: series mostly up to about 120 µM. Note: nearly all actives have a fitted effect of over 65% in size. In short, it runs like this:
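Quantitative high-throughput screen of the Tox21 library using CYP2C19 with proluciferin substrate. Reaction: NADPH regeneration, 37C, 1 h, after 10 min compound preincubation at room temperature. Readout: luminescence.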
In general terms: In a reporter assay the amount or activity of a reporter protein is the signal.

Assay [2] has as its target Cytochrome P450 2C9 (Homo sapiens) (UniProt P11712). Briefly: Cytochrome P450 Family 2 Subfamily C Member 9 (CYP2C9) small molecule antagonists: luciferase reporter qHTS assay (AID 1671198). For activity change, negative = inhibition: series mostly up to about 120 µM. Note: nearly all actives have a fitted effect of over 50% in size. The method in brief:
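P450-Glo proluciferin substrate with CYP2C9 enzyme; 10 min RT preincubation, then NADPH regeneration 1 h at 37C; luciferin detection reagent 20 min RT, luminescence in relative luminescence units.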

Assay [3] addresses Cytochrome P450 2D6 (Homo sapiens) (UniProt P10635). As to the kind of experiment: Cytochrome P450 Family 2 Subfamily D Member 6 (CYP2D6) small molecule antagonists: luciferase reporter qHTS assay (AID 1671196). For activity change, negative = inhibition: series mostly up to about 120 µM. Note: nearly all actives have a fitted effect of over 50% in size. In short, it runs like this:
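Chemicals tested for interference with CYP2D6 activity; proluciferin substrate, NADPH regeneration, 1 h at room temperature, luminescent detection.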

Assay [4] has as its target Cytochrome P450 3A4 (Homo sapiens) (UniProt P08684). As to the kind of experiment: Cytochrome P450 Family 3 Subfamily A Member 4 (CYP3A4) small molecule antagonists: luciferase reporter qHTS assay (AID 1671201). For activity change, negative = inhibition: series mostly up to about 120 µM. Note: nearly all actives have a fitted effect of over 50% in size. In short, it runs like this: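 Compounds in DMSO were pin-transferred onto CYP3A4 enzyme-substrate mix and held 10 min at room temperature. NADPH regenerating solution started the reaction for 1 h; luciferin detection reagent stopped it, and luminescence was read after 20 min.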

Assay [5] concerns the target Voltage-gated inwardly rectifying potassium channel KCNH2 (Homo sapiens) (UniProt Q12809). Briefly: Human Ether-a-go-go-Related Gene (hERG) channel small molecule antagonists: fluorescence cell-based qHTS assay (AID 1671200).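 For activity change, negative = inhibition: hERG-expressing U2OS cells given a thallium stimulus after FluxOR II dye loading; series mostly up to about 77 µM.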 Note: nearly all actives have a fitted effect of over 50% in size. In short, it runs like this:
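Channel function was assessed by thallium flux. Cells seeded the previous day and kept at 37 C took up FluxOR II dye over 1 h in the dark at room temperature, then sat another 10 min before stimulation.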
A general note: Block of hERG is tested as a sign of cardiac risk.

In assay [6] the target is Cytochrome P450 1A2 (Homo sapiens) (UniProt P05177). As to the kind of experiment: Cytochrome P450 Family 1 Subfamily A Member 2 (CYP1A2) small molecule antagonists: luciferase reporter qHTS assay (AID 1671199). For activity change, negative = inhibition: series mostly up to about 120 µM. Note: nearly all actives have a fitted effect of over 50% in size. In short, it runs like this:
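Read-out is luminescence from luciferin detection reagent (20 min) proportional to CYP1A2 activity; compounds in DMSO preincubated 10 min with enzyme and proluciferin substrate, then NADPH regeneration solution, 1 h, room temperature.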
% is set by controls: 0 for no effect and ±100 for the full control effect; potency is the fitted concentration of half-maximal effect.

Cytochrome P450 1A2 (Homo sapiens), sequence (P05177 whole entry, looked up): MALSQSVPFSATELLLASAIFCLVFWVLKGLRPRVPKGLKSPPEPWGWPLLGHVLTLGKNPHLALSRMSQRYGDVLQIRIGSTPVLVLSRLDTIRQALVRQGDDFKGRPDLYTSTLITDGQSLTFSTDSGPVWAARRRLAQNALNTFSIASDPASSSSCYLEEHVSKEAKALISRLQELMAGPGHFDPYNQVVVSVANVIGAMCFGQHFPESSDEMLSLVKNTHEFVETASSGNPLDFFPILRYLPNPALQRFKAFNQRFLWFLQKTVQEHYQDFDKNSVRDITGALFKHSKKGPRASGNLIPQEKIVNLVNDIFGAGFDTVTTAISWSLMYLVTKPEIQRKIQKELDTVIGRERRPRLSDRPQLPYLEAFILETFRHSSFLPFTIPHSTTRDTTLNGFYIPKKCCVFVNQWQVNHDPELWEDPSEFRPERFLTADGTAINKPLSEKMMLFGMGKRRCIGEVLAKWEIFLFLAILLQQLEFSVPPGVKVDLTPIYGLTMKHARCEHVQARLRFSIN
Cytochrome P450 2D6 (Homo sapiens), sequence (P10635 whole entry, looked up): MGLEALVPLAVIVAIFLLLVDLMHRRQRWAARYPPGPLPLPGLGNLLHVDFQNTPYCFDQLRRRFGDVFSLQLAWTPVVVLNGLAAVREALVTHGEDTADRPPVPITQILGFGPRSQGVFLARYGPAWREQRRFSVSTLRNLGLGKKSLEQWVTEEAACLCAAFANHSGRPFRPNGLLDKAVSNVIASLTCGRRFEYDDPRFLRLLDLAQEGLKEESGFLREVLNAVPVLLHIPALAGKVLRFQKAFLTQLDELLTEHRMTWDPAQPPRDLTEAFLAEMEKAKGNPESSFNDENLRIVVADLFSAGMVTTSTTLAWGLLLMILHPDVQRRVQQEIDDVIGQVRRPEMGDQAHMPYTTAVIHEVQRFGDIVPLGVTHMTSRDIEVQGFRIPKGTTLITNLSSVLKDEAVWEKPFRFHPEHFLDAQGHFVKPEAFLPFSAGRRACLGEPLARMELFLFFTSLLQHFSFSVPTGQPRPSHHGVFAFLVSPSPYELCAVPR
Voltage-gated inwardly rectifying potassium channel KCNH2 (Homo sapiens), sequence (Q12809 whole entry, looked up): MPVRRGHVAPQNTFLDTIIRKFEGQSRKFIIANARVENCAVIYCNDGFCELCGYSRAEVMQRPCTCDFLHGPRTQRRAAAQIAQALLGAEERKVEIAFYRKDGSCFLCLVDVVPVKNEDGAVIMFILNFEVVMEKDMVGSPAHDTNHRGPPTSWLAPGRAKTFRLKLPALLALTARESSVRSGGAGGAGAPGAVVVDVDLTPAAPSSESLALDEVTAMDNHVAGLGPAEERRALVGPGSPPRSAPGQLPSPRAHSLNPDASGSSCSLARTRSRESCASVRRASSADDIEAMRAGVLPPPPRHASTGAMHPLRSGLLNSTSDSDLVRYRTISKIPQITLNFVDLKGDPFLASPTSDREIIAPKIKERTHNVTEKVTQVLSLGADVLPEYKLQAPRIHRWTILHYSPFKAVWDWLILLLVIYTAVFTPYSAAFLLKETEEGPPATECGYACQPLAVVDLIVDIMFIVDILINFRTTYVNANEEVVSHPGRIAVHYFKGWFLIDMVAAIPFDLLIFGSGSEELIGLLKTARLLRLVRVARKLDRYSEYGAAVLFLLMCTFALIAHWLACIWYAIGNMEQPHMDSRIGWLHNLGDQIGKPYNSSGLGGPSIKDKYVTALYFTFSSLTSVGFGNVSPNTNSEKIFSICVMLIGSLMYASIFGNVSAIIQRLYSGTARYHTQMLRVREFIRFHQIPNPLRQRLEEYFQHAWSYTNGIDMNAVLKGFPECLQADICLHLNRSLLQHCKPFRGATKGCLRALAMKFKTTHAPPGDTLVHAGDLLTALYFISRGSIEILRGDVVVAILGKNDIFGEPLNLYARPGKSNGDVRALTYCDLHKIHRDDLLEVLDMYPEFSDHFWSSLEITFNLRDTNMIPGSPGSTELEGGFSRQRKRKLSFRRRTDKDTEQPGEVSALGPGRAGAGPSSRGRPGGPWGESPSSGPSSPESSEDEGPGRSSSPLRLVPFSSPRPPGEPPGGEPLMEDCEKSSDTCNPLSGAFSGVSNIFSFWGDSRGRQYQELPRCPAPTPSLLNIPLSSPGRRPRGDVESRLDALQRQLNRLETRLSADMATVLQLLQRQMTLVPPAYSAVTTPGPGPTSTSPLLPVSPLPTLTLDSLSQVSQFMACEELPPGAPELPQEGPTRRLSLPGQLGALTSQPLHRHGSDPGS
Cytochrome P450 3A4 (Homo sapiens), sequence (P08684 whole entry, looked up): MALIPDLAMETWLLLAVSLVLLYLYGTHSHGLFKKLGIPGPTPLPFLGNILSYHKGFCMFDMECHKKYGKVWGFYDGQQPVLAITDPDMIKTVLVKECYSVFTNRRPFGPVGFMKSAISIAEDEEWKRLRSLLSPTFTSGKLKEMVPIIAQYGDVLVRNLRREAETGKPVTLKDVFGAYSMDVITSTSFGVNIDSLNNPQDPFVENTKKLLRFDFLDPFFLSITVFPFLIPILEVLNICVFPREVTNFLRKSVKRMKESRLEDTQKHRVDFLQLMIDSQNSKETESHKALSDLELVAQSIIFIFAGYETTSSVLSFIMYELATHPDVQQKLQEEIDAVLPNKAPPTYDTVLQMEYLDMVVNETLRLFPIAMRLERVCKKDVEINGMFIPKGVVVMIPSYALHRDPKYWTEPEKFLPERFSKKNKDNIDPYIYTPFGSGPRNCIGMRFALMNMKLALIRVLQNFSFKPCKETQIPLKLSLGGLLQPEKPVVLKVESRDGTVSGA
Cytochrome P450 2C9 (Homo sapiens), sequence (P11712 whole entry, looked up): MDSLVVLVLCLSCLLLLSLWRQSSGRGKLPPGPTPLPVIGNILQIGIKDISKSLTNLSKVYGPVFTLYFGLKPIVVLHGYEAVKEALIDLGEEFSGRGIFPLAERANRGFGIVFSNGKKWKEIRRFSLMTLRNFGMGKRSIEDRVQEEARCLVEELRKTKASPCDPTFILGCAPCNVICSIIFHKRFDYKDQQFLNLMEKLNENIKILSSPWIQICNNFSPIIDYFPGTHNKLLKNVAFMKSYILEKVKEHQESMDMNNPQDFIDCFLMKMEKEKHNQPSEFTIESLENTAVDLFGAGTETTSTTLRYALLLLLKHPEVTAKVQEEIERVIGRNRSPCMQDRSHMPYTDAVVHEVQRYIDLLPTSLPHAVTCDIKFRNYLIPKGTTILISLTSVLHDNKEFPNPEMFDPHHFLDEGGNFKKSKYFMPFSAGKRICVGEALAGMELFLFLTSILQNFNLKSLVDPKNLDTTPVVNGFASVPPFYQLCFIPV
Cytochrome P450 2C19 (Homo sapiens), sequence (P33261 whole entry, looked up): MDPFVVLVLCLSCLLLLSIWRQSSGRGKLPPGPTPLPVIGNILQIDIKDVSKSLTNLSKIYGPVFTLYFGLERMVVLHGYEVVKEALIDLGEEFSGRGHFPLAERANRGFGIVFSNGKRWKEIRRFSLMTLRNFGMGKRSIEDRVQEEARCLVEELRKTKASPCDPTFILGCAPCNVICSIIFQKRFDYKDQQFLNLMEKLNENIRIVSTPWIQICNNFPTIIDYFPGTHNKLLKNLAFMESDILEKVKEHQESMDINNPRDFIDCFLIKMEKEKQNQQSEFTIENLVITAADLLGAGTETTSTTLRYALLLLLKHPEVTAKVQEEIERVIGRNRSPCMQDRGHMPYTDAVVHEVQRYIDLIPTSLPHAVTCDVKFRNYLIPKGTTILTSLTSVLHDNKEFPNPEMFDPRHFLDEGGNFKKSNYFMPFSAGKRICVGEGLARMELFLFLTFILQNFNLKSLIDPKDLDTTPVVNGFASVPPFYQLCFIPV

On to `C=C(C)c1ccccc1`, for which the Potency entry in assay [1] and in assay [2] was “inactive” each time.

As to `COc1ccc(C)cc1`, the Potency in assay [3] was 17.8 µM (active); in assay [1], 79.6 µM (active). For the same compound, the Potency entry in assay [4] is “inactive”.

As to `CC(=O)c1ccc[nH]1`, the Potency result in assay [3], in assay [1], in assay [5] and in assay [4] was “inactive” in each case.

Turning to `CCCCCCCCCCCSCC(=O)O`, the Potency in assay [3] was 31.7 µM (active); in assay [2], 71 µM (active). Moreover, the Potency result in assay [6] and in assay [5] was “inactive” throughout.

Take `CN(C)CC/C=C1\c2ccccc2Sc2ccc(Cl)cc21`: the Potency in assay [3] was 2.75 µM (active); in assay [6], 7.23 µM (active); in assay [5], 3.01 µM (active). For the same compound, in assay [2], the Potency entry was “inactive”.

Consider `CCO[Si](C)(CCCOCC1CO1)OCC` (stereo unspecified), for which the Potency entry in assay [3], in assay [1] and in assay [5] was “inactive” in each case. For the same compound, the Potency in assay [4] is 39.9 µM (active).

With `Nc1ccc(NC(=O)c2ccc(N)cc2)cc1`, the Potency entry in assay [3], in assay [6] and in assay [5] was “inactive” in each case.

Turning to `CCCCCCCCCCCCCCN(C)C`, the activity change, negative = inhibition in assay [3] was -19.3% [at 23.6 µM]; in assay [2], -16.9% [at 23.6 µM]; in assay [5], -0.651% [at 15.8 µM].

Take `O=C(O)c1cccc(Oc2ccccc2)c1`: the Potency entry in assay [3], in assay [1], in assay [6] and in assay [4] was “inactive” throughout.

Regarding `O=C(O)CCC(=O)OC[C@@H](NC(=O)C(Cl)Cl)[C@H](O)c1ccc([N+](=O)[O-])cc1`, the Potency entry in assay [3] and in assay [6] was “inactive” in each case.

As to `CCC1CCC(CCC(=O)O)C1` (stereo unspecified), the Potency result in assay [3], in assay [5] and in assay [4] was “inactive” throughout. In addition, the Potency in assay [1] is 40.8 µM (active).

`CC[C@H]1OC(=O)[C@H](C)[C@@H](O[C@H]2C[C@@](C)(OC)[C@@H](O)[C@H](C)O2)[C@H](C)[C@@H](O[C@@H]2O[C@H](C)C[C@H](N(C)C)[C@H]2O)[C@](C)(O)C[C@@H](C)CN(C)[C@H](C)[C@@H](O)[C@]1(C)O`: the Potency result in assay [1], in assay [2], in assay [6] and in assay [5] was “inactive” each time.
